High-throughput results from PubChem.
This is a sample that favours compounds with a hit; in the whole collection about 1.4% have one here.
SARS 3CLpro inh-1: SARS-CoV 3CLpro protease inhibition. P0C6X7. recombinant SARS-CoV 3CLpro, quenched FRET peptide cleavage. inhibition, % at 6 µM. 290,000 compounds, 0.14% hits; in the data active = inhibition above about 12%
PrPC surface inh: cell surface PrPC inhibition, primary TR-FRET screen. inhibition, % at 13.8 µM. 370,000 compounds, 0.43% hits. AID 720596. TR-FRET read-out; in the data active = inhibition above about 24%; note: 0% = median of the test wells and 100% = reference compound wells
RecA intein inh: Mtb RecA intein splicing inhibition; P9WHJ3; cell-free RecA intein splicing, fluorescence; inhibition, % (no concentration beside the values); 290,000 compounds, 0.75% hits; AID 2221; in the data active = inhibition above about 30%;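 note: 0% = vehicle wells and 100% = reference inhibitor control wells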
Target sequence (P9WHJ3 whole entry, looked up): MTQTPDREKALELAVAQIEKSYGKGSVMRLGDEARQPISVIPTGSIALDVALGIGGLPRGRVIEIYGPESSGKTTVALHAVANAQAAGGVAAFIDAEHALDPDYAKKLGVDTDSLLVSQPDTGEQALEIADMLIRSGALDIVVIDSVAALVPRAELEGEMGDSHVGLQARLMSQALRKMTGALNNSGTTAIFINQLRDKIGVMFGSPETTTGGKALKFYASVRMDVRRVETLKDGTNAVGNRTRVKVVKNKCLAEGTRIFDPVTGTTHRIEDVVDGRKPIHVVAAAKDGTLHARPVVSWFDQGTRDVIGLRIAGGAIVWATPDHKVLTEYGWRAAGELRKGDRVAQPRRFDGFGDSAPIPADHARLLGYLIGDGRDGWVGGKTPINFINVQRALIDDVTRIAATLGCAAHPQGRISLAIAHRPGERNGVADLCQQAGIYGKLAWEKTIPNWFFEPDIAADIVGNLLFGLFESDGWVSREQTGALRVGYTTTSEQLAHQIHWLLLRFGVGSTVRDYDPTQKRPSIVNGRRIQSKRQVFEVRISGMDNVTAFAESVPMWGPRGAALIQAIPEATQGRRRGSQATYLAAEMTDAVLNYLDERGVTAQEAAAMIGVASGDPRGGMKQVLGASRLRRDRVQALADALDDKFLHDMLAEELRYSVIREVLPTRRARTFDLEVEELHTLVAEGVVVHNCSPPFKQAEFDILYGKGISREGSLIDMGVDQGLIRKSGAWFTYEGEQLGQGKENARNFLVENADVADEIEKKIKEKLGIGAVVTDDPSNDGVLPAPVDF
Mtb hypoxia rep: reduces hypoxia-regulated biosensor signal in M. tuberculosis | 300,000 compounds, 0.1% hits | M. tuberculosis hypoxia-regulated fluorescent reporter, fluorescence | fluorescence inhibition, % (test concentration not listed); in the data active = fluorescence inhibition mostly above about 23%, no sharp cut-off; inactive = mostly below about 17%
BJeLR viability: kills HRASV12-expressing BJeLR cells; BJeLR (HRASV12) viability, CellTiter-Glo ATP luminescence, 48 h; inhibition, % (concentration not given with the values); 300,000 compounds, 0.17% hits; AID 1554; in the data active = inhibition above about 50%
PrP UTR inh: inhibition of PrP 5' UTR reporter expression; inhibition, % (no concentration beside the values); cell-based PrP 5' UTR mRNA reporter, plate reader; AID 488862; 340,000 compounds, 0.35% hits; in the data active = inhibition above about 52%; note: 0 = median of the neutral control wells
SARS 3CLpro inh-2: confirmation of SARS coronavirus 3C-like protease inhibitors | inhibition, % at 6 µM | QFRET protease activity assay, 3CLpro | 380 compounds, 36% hits | AID 1879 | shares compounds with SARS 3CLpro inh-1; in the data active = inhibition above about 13%
The depositor's hits bear a star; x = not tested or not shown.

SMILES	SARS 3CLpro inh-1	PrPC surface inh	RecA intein inh	Mtb hypoxia rep	BJeLR viability	PrP UTR inh	SARS 3CLpro inh-2
CC(C)c1ccc(S(=O)(=O)Nc2ccc(SC(F)F)cc2)cc1	13*	21	10	16	2	-17	5
Cc1ccc(C(=O)NC(C#N)=C(Cl)Cl)cc1	13*	16	33*	0	13	x	1
O=C(C1=CC(c2ccc(C(F)(F)F)cc2)CC(OCCCCO)O1)N1CCOCC1 (stereo not given)	x	x	x	5	x	x	x
CCOC(=O)c1c(C)oc2c1c(CN1CCN(C(=O)OCC)CC1)c(O)c1ccccc12	0	-4	1	8	-1	-99	x
CCOC(=O)C1C2COc3cc(OC)ccc3C2N2C(=O)CN(CCc3c[nH]c4ccccc34)C(=O)[C@@]12C (stereo not given in full)	x	x	x	11	x	x	x
O=C(C1=CC(c2csc3ccccc23)CC(OCCCCO)O1)N1CCN(Cc2ccccc2)CC1 (stereo not given)	x	x	x	9	x	x	x
c1ccc(CC2CNCCN2CCc2cccc3ccccc23)cc1 (stereo not given)	x	x	x	13	x	x	x
O=C(NN1C(=O)/C(=C/c2ccc(O)cc2)SC1=S)c1ccccc1O	13*	-19	0	11	1	-5	-2
CC(NC(=O)CCl)c1ccc(Cl)c(Cl)c1 (stereo not given)	20*	-4	26	x	8	-7	40*
CC(C)(C)C1CCc2onc(C(=O)Nc3cccnc3)c2C1 (stereo not given)	14*	1	0	0	-13	-6	7
Clc1ccc(Cn2ncc3c(N4CCCCC4)ncnc32)cc1	0	6	7	x	1	-7	x
C=CC1=C(C(=O)O)N2C(=O)C(NC(=O)C(=NOCC(=O)O)c3csc(N)n3)C2SC1 (stereo not given)	x	x	x	19	x	x	x
Cc1ccc(CN2C3c4ccccc4CC3OCCS2(=O)=O)cc1 (stereo not given)	x	x	x	16	x	x	x
CCc1ccc(NC(=O)C2CCCN(S(=O)(=O)c3ccc4[nH]c(=O)ccc4c3)C2)cc1 (stereo not given)	13*	1	0	x	-7	-21	1
CC(C)C(C)NC(=O)CSc1ccc(S(=O)(=O)N2CCOCC2)cn1 (stereo not given)	x	5	x	3	x	-17	x
Oc1ccc(C=Nn2cc(-c3ccccc3)[nH]c2=S)cc1	x	x	x	13	x	x	x
Cc1ccc(C(=O)Oc2ccc3c(c2)ncn3C)cc1	22*	-9	2	-1	-11	-87	31*
COc1cc(C=NNC(=O)Nc2ccccc2)ccc1OC(C)=O	x	x	x	4	x	x	x
CNC(=O)N(O)C1N(/N=C/c2cccs2)C(=S)SC1(C)C (stereo not given)	13*	-3	-5	x	-7	-6	2
C#CCOCCOCCOCCNc1nc(N2CCN(C(=O)C(Cc3ccc(O)cc3)n3cc(CCO)nn3)CC2)nc(N2CCN(C(=O)C(C(C)O)n3cc(CCCCN)nn3)CC2)n1 (stereo not given)	x	x	x	15	x	x	x
O=C(Cn1nnc(-c2ccccc2NC(=O)c2ccccc2F)n1)NCc1ccco1	12*	-9	0	x	2	-6	1
COc1cc(C(C(=O)NCC2CCCO2)N(C(=O)Cn2nnc3ccccc32)c2ccc(C(C)=O)cc2)ccc1O (stereo not given)	-2	-8	-3	-2	6	-17	x
O=C(CN1CCSCC1)N1CCc2[nH]c3ccc(Br)cc3c2C1	22*	x	-2	x	-4	x	75*
O=C(Nc1nccs1)C1CC=CC2CCN(Cc3ccccc3)C(=O)C21 (stereo not given)	x	x	x	10	x	x	x
COc1ccc(N(C(=O)Cn2nnc3ccccc32)C(C(=O)NCc2ccco2)c2ccc(C)o2)cc1 (stereo not given)	21*	1	2	x	2	-6	26*
SMILES	SARS 3CLpro inh-1	PrPC surface inh	RecA intein inh	Mtb hypoxia rep	BJeLR viability	PrP UTR inh	SARS 3CLpro inh-2
CC1CN(C(C)CO)C(=O)c2cc(NS(=O)(=O)c3cccs3)ccc2OC1CN(C)Cc1ccc(C(F)(F)F)cc1 (stereo not given)	x	x	x	13	x	x	x
Cc1c(OCC(=O)N[C@@H](Cc2c[nH]c3ccccc23)C(=O)O)ccc2c1oc(=O)c1ccccc12	14*	5	6	x	8	-57	9
Cc1ccc(C(=O)NC(=C(Cl)Cl)S(=O)(=O)c2ccccc2)cc1	21*	6	26	-3	-2	-16	28*
O=C(OCC(=O)N1c2ccccc2Sc2ccccc21)c1cccnc1	21*	6	-2	11	-8	-26	22*
COc1ccc(NC(=O)C2CC2)cc1-n1cnnn1	-5	5	-1	-85	-8	-27	x
CC1(C)Cc2c(sc3nc(-c4cc5ccccc5o4)n(N)c(=O)c23)CO1	13*	-2	-4	7	-5	-126	-5
CC(C)NC(=O)Nc1ccc2c(c1)C(=O)N(C(C)CO)CC(C)C(CN(C)S(=O)(=O)c1cccs1)O2 (stereo not given)	x	x	x	9	x	x	x
COc1cccc(C(C(=O)NCc2ccco2)N(Cc2ccco2)C(=O)Cn2nnc3ccccc32)c1 (stereo not given)	28*	3	-1	-1	6	-23	40*
CCc1cccc(CC)c1N(COC)C(=O)Cn1nnc2ccccc21	12*	4	3	15	-16	-19	13*
Cc1ccc(-c2nn(-c3ccccc3)cc2C=C2C(=O)CC(C)(C)CC2=O)cc1	1	2	-1	6	13	-67	x
CCOC1(N=C(C)NS(=O)(=O)c2ccc(Cl)cc2)C(C)=CC(=O)C=C1C	x	x	x	-15	x	x	x
O=S1(=O)CCOCC(Cc2ccccc2)N1Cc1ccccc1Br (stereo not given)	x	x	x	20	x	x	x
O=C(O)c1ccc2ncsc2c1	17*	6	24	5	4	4	38*
COc1cc2c(cc1OC)CN(C(=O)c1ccc([N+](=O)[O-])o1)CC2	-2	-22	-2	x	-5	9	x
CC[C@@]12C(=O)N(c3cccc(F)c3)C(=O)N1[C@H](c1ccc(F)cc1)[C@@H]1C(=O)N(C3CCCCC3)C(=O)[C@@H]12	16*	x	3	x	15	-22	8
CC(=O)N(C)c1ccc(NS(=O)(=O)c2cc(Cl)ccc2Cl)cc1	14*	-4	0	6	1	-24	-2
CC(C)Oc1cc(NC(=O)CSCC(=O)Nc2cccc(C(F)(F)F)c2)c(Cl)cc1Cl	17*	10	5	2	14	-35	1
Nc1c(C(=O)NN=Cc2cccnc2)cnn1-c1ccccc1	x	x	x	0	x	x	x
